# In the library only some 5.3% were active in any assay of this set; here they are far more common.
# TDP1 inh – TDP1 (human) enzyme inhibition; Potency, µM (series often up to 130 µM), inactives show at the highest dose activity change, negative = inhibition, actives largely listed as inhibitors; AID 485290; recombinant TDP1, AlphaScreen DNA substrate cleavage; 350,000 tested, 0.28% active; also: potency is read from the fitted curve at half-maximal effect; % is scaled to controls: 0 for no effect and ±100 for the full control effect; nearly all actives have a fitted effect of over 40% in size
#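 Signal: AlphaScreen proximity between streptavidin donor and anti-FITC acceptor beads on intact substrate. Reaction: Tdp1 1 nM, substrate 15 nM final, 5 min RT after 15 min compound preincubation.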
# BAZ2B block – blocks human BAZ2B; Q9UIF8; AlphaScreen BAZ2B-H3K14Ac peptide displacement; Potency, µM (series often up to 114 µM), inactives show at the top dose activity change, negative = inhibition, most hits filed as inhibitors; 360,000 tested, 4.4% active; AID 504333; also: potency is read from the fitted curve at half-maximal effect; % is scaled to controls: 0 for no effect and ±100 for the full control effect; nearly all actives have a fitted effect of over 60% in size
#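 BAZ2B 50 nM plus b-H3(5-23)K14Ac 50 nM, PBS pH 7.4/0.01% Tween-20, 30 min RT; compound added (max 110 uM), 30 min RT; streptavidin donor/Ni-chelate acceptor beads 10 ug/mL final, 20 min dark; AlphaScreen read.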
# Six1-Eya2 blk – inhibitors of human Six1/Eya2 interaction | Q15475+O00167 | AlphaScreen GST-Six1/His-Eya2 binding, biochemical; active compounds read low | activity change, % (no concentration beside the values) | 360,000 tested, 0.56% active; in the data active = activity change below about -65%; inconclusive = mostly about -30% to -63%; also: % is scaled to controls: 0 for no effect and ±100 for the full control effect
#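 AlphaScreen luminescence read after one hour at 37 °C in darkness. Pin-transferred compounds met GST-Six1 and His-Eya2 protein (5X stock 250 nM/500 nM) plus glutathione donor and Ni-chelate acceptor beads (5X, 50 ug/mL).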
# HP1b binding inh – blocks HP1-beta chromodomain binding to methylated histone tails; P83916; AlphaScreen HP1-beta / biotin-H3K9me3 peptide binding; Potency, µM (titrated, usually from 114 µM), without a hit: top-dose activity change, negative = inhibition, actives largely listed as inhibitors; 390,000 tested, 0.56% active; AID 540317; also: potency is read from the fitted curve at half-maximal effect; nearly all actives have a fitted effect of over 70% in size
# Target sequence (P83916 whole entry, looked up): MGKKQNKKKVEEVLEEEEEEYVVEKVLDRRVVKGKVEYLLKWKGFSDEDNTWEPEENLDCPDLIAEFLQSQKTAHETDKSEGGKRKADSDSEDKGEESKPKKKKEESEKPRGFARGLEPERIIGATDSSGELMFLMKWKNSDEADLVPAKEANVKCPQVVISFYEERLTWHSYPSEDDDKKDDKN
#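 AlphaScreen: HP1-beta (50 nM) preformed 30 min with biotin-H3(1-18)K9me3 peptide (50 nM) in PBS pH 7.4, 0.01% Tween-20. Compound added for 30 min at RT, then streptavidin donor/nickel chelate acceptor beads (10 ug/mL) for 30 min.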
# JMJD2A Tudor inh – inhibitors of human JMJD2A Tudor domain; O75164; AlphaScreen JMJD2A-Tudor / H3K4me3 peptide binding; Potency, µM (highest dose often 114 µM), for the others: at the highest dose activity change, negative = inhibition, actives largely listed as inhibitors; 390,000 tested, 4.4% active; AID 504339; also: potency is read from the fitted curve at half-maximal effect; % is scaled to controls: 0 for no effect and ±100 for the full control effect; nearly all actives have a fitted effect of over 50% in size
# CtBP-E1A blk – inhibitors of CtBP/E1A interaction; AlphaScreen GST-E1A/His-CtBP binding, 1536-well; active compounds read low; activity change, % (no concentration beside the values); 340,000 tested, 0.49% active; in the data active = activity change below about -65%; inconclusive = mostly about -30% to -63%; also: % is scaled to controls: 0 for no effect and ±100 for the full control effect
#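 Homogeneous bead-based format: GST-tagged E1A captured on glutathione donor beads, His-tagged CtBP on nickel acceptor beads; compounds precede bead addition by 2 h at 37 °C.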
# * hit, by the source's call; ? = inconclusive; . = no result shown; [ ] = remark or other dose. Unless noted, calls follow the shape of the dose curve; as a rule, active = well fitted inhibition curve with a large enough effect; inconclusive = small, poorly fitted or top-dose-only effect; inactive = no such curve, though single readings can be large or run the other way.
SMILES,TDP1 inh,BAZ2B block,Six1-Eya2 blk,HP1b binding inh,JMJD2A Tudor inh,CtBP-E1A blk
COc1ccc(CNC(=O)CN2CCC(NC(=O)c3cccc(OC)c3)CC2)cc1,.,.,-13,-33%[57 µM],1µM*,-4
COc1ccc(-c2nc3oc4cc(OC)ccc4c(=O)c3c(=O)n2Cc2ccco2)cc1,8%,-6%,-3,6%,-14%,3
Cc1cc(-c2n[nH]c(=S)n2/N=C/c2sccc2C)n[nH]1,8%,?,-15,?,3.2µM*,2
O=C(Cc1ccccc1)NS(=O)(=O)c1ccccc1,.,.,13,.,.,13
COc1ccc(Cn2ncc3c4sc(C)cc4n(C)c3c2=O)cc1,-3%,.,.,.,-7%,.
COc1ccc(-c2sc3cc4c(cc3c2C#CC2(N)CCCCC2)OCO4)cc1,0%,10µM*,-2,11%,25µM*,1
COc1ccc(Cn2c(CO)cnc2SCc2ccc(F)cc2)cc1,5%,?,.,2%[57 µM],-31%,.
COc1ccc(N2CCN(CCCNS(=O)(=O)c3c(C)noc3/C=C/N(C)C)CC2)cc1,12%,35µM*,.,.,.,.
CC(C(=O)Nc1ccc2c(c1)OCO2)N1CCC(N2CCCCC2)CC1 (stereo unspecified),-7%,50µM*,0,-26%,25µM*,.
CC(C)n1cnc2c(=S)nc[nH]c21,-3%,50µM*,-3,39%,?,.
COc1ccccc1CNC(=O)CCn1c(=O)c2ccccc2n(CC(=O)Nc2ccc(C)cc2C)c1=O,8%,-29%,.,22%,-10%,.
Cc1nc2ccccc2n1CCc1nc2c3ccccc3nc(=S)n2[nH]1,8%,-3%,-10,15%,63µM*,-11
COc1ccc(-c2nc3ccccc3s2)cc1NC(=O)c1ccccc1OC,0%,-11%,.,39%,-11%,.
Cc1ccc(C(C)C)c(OCC(=O)c2c(O)c3ccccc3oc2=O)c1,.,.,-2,-1%,45µM*,3
S=c1nc[nH]c2c1ncn2-c1ccccc1,.,.,-3,15%[57 µM],0.63µM*,0
COCCCn1c(SCC(=O)N2CCCC2=O)nc2ccccc2c1=O,.,.,0,.,.,2
Cc1cc(OCCCSc2nc(-c3ccc(C(C)(C)C)cc3)nc3cc(=O)[nH]n23)ccc1Cl,5%,28µM*,.,?,32µM*,.
Clc1cccc(-c2nc3ccccn3c2Nc2ccc3c(c2)OCCO3)c1,12%,11µM*,.,?,22µM*,.
O=C1[C@H]2[C@H]3[C@H](O)[C@H](O)C/C(=N/OCc4ccccc4)[C@@H]3CC[C@@H]2C(=O)N1Cc1ccccc1,8%[21 µM],.,.,.,.,.
COc1ccc(C)cc1Nc1n[n+](-c2ccccc2)c(-c2ccc(N(C)C)cc2)s1,.,28µM*,-12,?,50µM*,3
O=C(O)c1cc(-c2ccco2)nc2ccccc12,.,?,?,45µM*,25µM*,-1
Cc1ccccc1CNC(=O)c1oc2c(c1C)-c1[nH]ncc1CC2,6%,-13%,.,22%,-13%,.
Cc1cccc(Nc2nc(N)c([N+](=O)[O-])c(N3CCN(C)CC3)n2)c1,1%,-5%,-18,-1%,-30%,-1
COc1cc2c(cc1OC)C(/C=C/c1ccc(OC)c(OC)c1OC)=NCC2,15%,.,.,.,.,.
CO/N=C(\C(=O)NC1C(=O)N2C(C(=O)OCOC(=O)C(C)(C)C)=C(/C=C\c3scnc3C)CSC12)c1csc(N)n1 (stereo unspecified),7%,.,.,.,.,.
SMILES,TDP1 inh,BAZ2B block,Six1-Eya2 blk,HP1b binding inh,JMJD2A Tudor inh,CtBP-E1A blk
Oc1ccc(-c2cn3c(n2)SCC3)cc1O,.,?,?,?,11µM*,-25
CCN(CC)CCNC(=O)c1cc(Nc2ccc(OC)c(OC)c2)nc2ccccc12,.,40µM*,-20,-15%,?,-21
COc1ccc(-c2onc(C)c2C)cc1S(=O)(=O)N(C)Cc1ccco1,5%,-19%,.,8%,-23%,.
Cc1ccc(-n2nc(C)c3c2OC(N)=C(C#N)C3c2ccoc2)cc1 (stereo unspecified),12%,?,-1,0%,-36%,2
O=C(CSc1nnc(-c2cccc(F)c2)c(-c2cccc(F)c2)n1)NC1CCCCC1,-4%,0%,.,34%,2%,.
COC(=O)N/N=C/c1cc(C)n(-c2ccc(F)cc2)c1C,4%,?,9,8%,-36%,-2
CN(Cc1ccccc1)c1nc(-c2cccc([N+](=O)[O-])c2)nc2ccccc12,4%,-24%,1,-8%,32µM*,2
COc1cc(/C=N/NC(=O)c2ccncc2)ccc1OC(=O)c1cccc(Br)c1,.,?,-4,-15%,?,-8
Clc1cccc(CN2CCSCC2)c1,.,?,0,?,22µM*,.
COc1ccc(C2(CNC(=O)c3cccc([N+](=O)[O-])c3)CCOCC2)cc1OC,2%,10%,10,0%,56µM*,-1
Cc1cccc2cc(/C=N/Nc3ccc(C(=O)O)cc3)c(Cl)nc12,-10%,50µM*,-7,-2%,?,4
COCCNC(=S)N=Nc1c(O)[nH]c2ccc([N+](=O)[O-])cc12,3%,-4%,-16,14%,25µM*,-7
CCN(CC)S(=O)(=O)c1ccc(N/N=C/c2ccc(O)cc2O)nc1,-4%,25µM*,-94*,37%,-28%,-95*
CCOc1ccccc1C(=O)Nc1nc2c(s1)CC(C)CC2 (stereo unspecified),-3%,3%,.,0%,-13%,.
Cc1ccc(CN2CCN(/N=C/c3ccc(O)c(O)c3)CC2)cc1,.,50µM*,-26,20µM*,22µM*,-2
Clc1ccc2c(N/N=C/c3ccccc3Br)ccnc2c1,3%,-5%,5,4%,?,-13
C[C@H](NC(=O)c1nc[nH]c1C(=O)N1CCNCC1)C(=O)OCc1ccccc1,1%,56µM*,-1,9%,35µM*,1
CC(Sc1nnc(NCc2ccccc2)s1)C(=O)Nc1ccc2c(c1)C(=O)c1ccccc1C2=O (stereo unspecified),5%,?,-66*,-16%,?,-82*
